Molecules are shown by their SMILES. The source made the active and inactive calls. Unless noted, no rule for the calls is given here.

The test system of assay [1] is XIP peptide (Xip251-270) binding. The experiment in a line: small-molecule binders of XIP peptide, primary screen, biochemical, small-molecule microarray, fluorescence 635/667 nm, 0.1 µg/mL protein (AID 1182). Particulars: fluorescent protein binding, 635 nm, higher = more signal, called active from +8 up or from −8 down.
The subject of assay [2] is XIP peptide (Xip251-270). The experiment in a line: small-molecule binders of XIP peptide, primary screen, biochemical, small-molecule microarray, fluorescence 635/667 nm, 0.5 µg/mL protein (AID 1183). Particulars: small-molecule microarray binding, fluorescence 635 nm; higher = more signal.
Assay [3] can be described thus: Plasmodium falciparum growth inhibition, primary screen, strain 3D7, DAPI fluorescence, 100 nL (AID 1184).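 Also: parasites grown inside human red blood cells in medium with human serum.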 Particulars: P. falciparum 3D7 growth, 3 d, higher = more signal.
In assay [4] the target is Homeobox protein Hox-A13 (Mus musculus) (UniProt Q62424). The experiment in a line: inhibitors of HoxA13-DNA binding, primary screen, biochemical, fluorescence polarization, labeled oligonucleotide (AID 1185). Particulars: 15 min, higher = more signal, called active from +8 up or from −8 down.
Sequence of Homeobox protein Hox-A13 (Mus musculus) (Q62424 whole entry, looked up): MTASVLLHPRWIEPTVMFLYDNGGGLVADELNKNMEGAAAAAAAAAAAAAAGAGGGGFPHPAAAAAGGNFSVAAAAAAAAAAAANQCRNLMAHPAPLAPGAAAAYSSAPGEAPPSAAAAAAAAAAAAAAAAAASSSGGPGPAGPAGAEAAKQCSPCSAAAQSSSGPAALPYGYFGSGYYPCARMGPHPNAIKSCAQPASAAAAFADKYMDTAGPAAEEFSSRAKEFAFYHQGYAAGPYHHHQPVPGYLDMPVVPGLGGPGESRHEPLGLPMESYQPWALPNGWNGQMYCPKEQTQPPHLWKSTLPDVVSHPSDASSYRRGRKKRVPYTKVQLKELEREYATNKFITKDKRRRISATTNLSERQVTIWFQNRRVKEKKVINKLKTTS
Assay [5] is described as follows: inhibitors of hydroxyurea-induced Chk1 phosphorylation, primary screen, imaging, HeLa, phospho-Chk1 antibody, percent positive cells (AID 1186). Particulars: hydroxyurea-induced phospho-Chk1 immunofluorescence imaging, higher = more signal.
Assay [6] is described as follows: inhibitors of hydroxyurea-induced Chk1 phosphorylation, primary screen, imaging, HeLa, phospho-Chk1 nuclear intensity (AID 1187). Particulars: hydroxyurea-induced phospho-Chk1 immunofluorescence imaging, higher = more signal.

`C[N+](C)(C)CCCCCCNC(=O)[C@@H]1C[C@@H]2C(=O)N3CCC[C@H]3C(=O)N2[C@@H]1c1ccc(O)cc1`: the composite z-score in assay [1] was 0.45 (inactive); in assay [2], 0.723. For the same compound, the z-score in assay [3] was 0.0301; in assay [4] it was -1.82 (inactive); in assay [5] it was -0.265 (inactive); in assay [6] it was 0.127 (inactive).

Take `O=C1N(Cc2ccccc2)c2ccccc2C[C@]12N=C(c1ccc(OCCCO)cc1)O[C@@H]2c1ccccc1`: the figures for the composite z-score in assay [1] and in assay [2] were -0.12 (inactive) and 0.59, respectively. Moreover, the z-score in assay [3] was -2.37; in assay [4], -3.59 (inactive); in assay [5], -0.0747 (inactive); in assay [6], -0.154 (inactive).

Turning to `COCCOC(=O)N1C(=O)[C@@]2(c3cc(C#CCC(C(=O)OC)C(=O)OC)ccc31)[C@H](c1ccc(OCCO)cc1)N1[C@H](c3ccccc3)[C@H](c3ccccc3)OC(=O)[C@H]1[C@@H]2C(=O)N1CCc2cc(OC)c(OC)cc2C1`, the figures for the composite z-score in assay [1] and in assay [2] were 1.24 (inactive) and 0.727, respectively. Also, the z-score in assay [3] was -2; in assay [4], 2.86 (inactive); in assay [5] it was -0.0277 (inactive); in assay [6], 0.246 (inactive).

Take `CC1CC/C=C\[C@H]2OC34C=CCN(Cc5ccccc5)C(=O)[C@H]3N(C(CO)C(C)C)C(=O)[C@@H]4C2C(=O)O1` (stereo partly specified): the composite z-score in assay [1] was 0.0855 (inactive); in assay [2], -0.555. In addition, the z-score is 0.597 in assay [3], -5.14 (inactive) in assay [4], -0.0785 (inactive) in assay [5] and -0.204 (inactive) in assay [6].

Consider `COc1cccc(C)c1NC(=O)O[C@H]1[C@H](OC(=O)Nc2ccc3c(c2)OCO3)[C@@H](OC(=O)Nc2ccc3c(c2)OCO3)[C@@H](OC)O[C@@H]1CO`, for which the composite z-score in assay [1] is 0.519 (inactive); in assay [2], -0.0963. The z-score in assay [3] is -2.44; in assay [4] it was -10.8 (active); in assay [5] it was -0.088 (inactive); in assay [6], -0.224 (inactive).

With `COc1ccc([Si](C)(C)[C@@H]2[C@@H](CCO)O[C@]3(C(=O)N(Cc4cccc(NC(=O)[C@H](C)O)c4)c4ccccc43)[C@H]2C)cc1`, the values for the composite z-score in assay [1] and in assay [2] were 0.789 (inactive) and 0.755, respectively. Further, the z-score in assay [3] is -2.69; in assay [4] it was -5.95 (inactive); in assay [5], 0.214 (inactive); in assay [6], -0.189 (inactive).

Take `CC(C)[Si]1(C(C)C)OCc2cc(C3CC3)nc(-c3ccc(Oc4ccccc4)cc3)c21`: the composite z-score is -0.495 (inactive) in assay [1] and -0.603 in assay [2]. The z-score in assay [3] was -1.39; in assay [4], -2.85 (inactive); in assay [5], -0.48 (inactive); in assay [6], -0.358 (inactive).

As to `COc1cc2c(cc1O)C(C1CC1)N(C)CC2` (stereo unspecified), the composite z-score in assay [1] was -0.198 (inactive); in assay [2] it was 0.598. For the same compound, the z-score was -0.871 in assay [3], -4.09 (inactive) in assay [4], 0.2 (inactive) in assay [5] and 0.406 (inactive) in assay [6].

Turning to `O=C1OCCC/C=C\[C@H]2OC34C=CCN(c5ccc6ccccc6c5)C(=O)[C@H]3N(CCO)C(=O)[C@@H]4C12` (stereo partly specified), the composite z-score in assay [1] was 0.314 (inactive); in assay [2] it was -1.38. Further, the z-score in assay [3] is -1.05; in assay [4] it was -5.35 (inactive); in assay [5] it was -0.234 (inactive); in assay [6], -0.0994 (inactive).

As for `Cc1ccc(S[C@]2(C(=O)NCc3ccccc3)CC(=O)N(C3CCCCC3)[C@@H]2c2ccc(CO)cc2I)cc1`, the composite z-score in assay [1] is 0.2 (inactive); in assay [2] it was 0.742. Besides, the z-score in assay [3] was -2.17; in assay [4], -2.37 (inactive); in assay [5] it was 0.355 (inactive); in assay [6], 0.557 (inactive).

With `O=C1O[C@@H](c2ccccc2)[C@@H](c2ccccc2)N2[C@@H](c3ccc(O)cc3)[C@]3(C(=O)Nc4ccc(C#CCCO)cc43)[C@@H](C(=O)N3CCN(c4ncccn4)CC3)[C@H]12`, the composite z-score in assay [1] was 0.678 (inactive); in assay [2], 0.731. In addition, the z-score is -2.11 in assay [3], -2.41 (inactive) in assay [4], -0.193 (inactive) in assay [5] and 0.058 (inactive) in assay [6].

Turning to `CCOC(=O)C1=CC[C@@H](c2ccccc2F)N(S(=O)(=O)c2ccc(C)cc2)[C@H]1c1ccccc1`, the composite z-score was -0.0895 (inactive) in assay [1] and 0.563 in assay [2]. In addition, the z-score in assay [3] was -2.02; in assay [4], 1.41 (inactive); in assay [5], 0.0286 (inactive); in assay [6], -0.82 (inactive).

On to `NC(=O)NCC#Cc1ccc2c(c1)[C@]1(C(=O)N2)[C@H](C(=O)N2CCN(c3ncccn3)CC2)[C@H]2C(=O)O[C@H](c3ccccc3)[C@H](c3ccccc3)N2[C@@H]1c1ccc(O)cc1`, for which the composite z-score is -0.0728 (inactive) in assay [1] and 0.58 in assay [2]. Besides, the z-score was 1.79 in assay [3], -1.83 (inactive) in assay [4], 0.161 (inactive) in assay [5] and 0.359 (inactive) in assay [6].

For `CO[C@H]1O[C@H](CO)[C@@H](OC(=O)Nc2ccccc2)[C@H](OC(=O)c2cc3ccccc3[nH]2)[C@H]1OC(=O)c1cc2ccccc2[nH]1`, the composite z-score in assay [1] was 2.41 (inactive); in assay [2], 0.783. The z-score in assay [3] is -1.83; in assay [4] it was -4.4 (inactive); in assay [5] it was -0.389 (inactive); in assay [6], -0.562 (inactive).

As for `Cc1ccc(S[C@]2(C(=O)NCC(F)(F)F)CC(=O)N(Cc3cc(C(F)(F)F)cc(C(F)(F)F)c3)[C@@H]2c2ccc(CO)cc2)cc1`, the composite z-score in assay [1] is -0.491 (inactive); in assay [2], 0.584. Also, the z-score in assay [3] is 1.2; in assay [4] it was -1.71 (inactive); in assay [5], 0.0254 (inactive); in assay [6], 0.474 (inactive).

Turning to `COc1ccc([Si](C)(C)[C@H]2[C@H](CC(=O)N3Cc4ccccc4C[C@H]3CO)O[C@@]3(C(=O)N(Cc4ccc(N5CCOC5=O)cc4)c4ccccc43)[C@@H]2C)cc1`, the composite z-score was 1.61 (inactive) in assay [1] and 0.742 in assay [2]. In addition, the z-score in assay [3] was -0.847; in assay [4], -3.92 (inactive); in assay [5] it was -0.719 (inactive); in assay [6], -0.869 (inactive).

Values taken from PubChem BioAssay.
